Assay results published in PubChem BioAssay (NCI).
This is part of a sample that, as a whole, favours compounds with a hit. Of some 83,000 tested, about 20% had one in any assay.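 Results are percent growth after 48 hours of single-concentration exposure. 100 means growth as in untreated cells, lower positive values show inhibition; negative values down to -100 show cell death.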 Values without a mark were called inactive. Active and inactive are the calls of the source. The calls were made as follows: active = growth percent below 10; inactive = the rest.

Assays:
Assay in all cases: NCI-60 one-dose screen, 48 h (100 = growth as untreated, 0 = no growth, -100 = all killed)
Details in all cases: 10 µM unless noted
HCT-15 colon = test system: HCT-15 colon
HT29 colon = test system: HT29 colon
SNB-75 CNS = test system: SNB-75 CNS
SNB-19 CNS = test system: SNB-19 CNS
U251 CNS = test system: U251 CNS
PC-3 prostate = test system: PC-3 prostate
SK-MEL-5 melanoma = test system: SK-MEL-5 melanoma
UACC-62 melanoma = test system: UACC-62 melanoma
LOX IMVI melanoma = test system: LOX IMVI melanoma
SK-MEL-28 melanoma = test system: SK-MEL-28 melanoma

SMILES | growth (HCT-15 colon) | growth (HT29 colon) | growth (SNB-75 CNS) | growth (SNB-19 CNS) [%] | growth (U251 CNS) | growth (PC-3 prostate) [%] | growth (SK-MEL-5 melanoma) | growth (UACC-62 melanoma) | growth (LOX IMVI melanoma) | growth (SK-MEL-28 melanoma)
CCN(CC)CCOc1ccc(C(=C(C)c2ccc(OC)cc2)c2ccc(OCCN(CC)CC)cc2)cc1 | -27.1% (active) | -28.1% (active) | 30.5% | 11.9 | -44.5% (active) | 17 | -94.1% (active) | -81.6% (active) | -77.9% (active) | -83.7% (active)
COc1ccc(-c2nc(C#N)c(N3CCC(S(=O)(=O)N4CCOCC4)CC3)o2)cc1 | 105% | 101% | 103% | 96.9 | 104% | 98.2 | 97.1% | 96.3% | 100% | 99%
Cn1cc(-c2cc3ncnc(Nc4ccc(NC(=O)Nc5cc(C(C)(C)C)on5)cc4)c3s2)cn1 | 27.9% | 16.7% | 6.15% (active) | 56.4 | 37.9% | 28.5 | 20.8% | 22.2% | 6.08% (active) | 15%
C=C(C=O)[C@@H]1CC[C@]2(C(=O)O)CC[C@]3(C)C(CC[C@@H]4[C@@](C)(CCC#N)[C@H](C(=C)C=O)CC[C@]43C)[C@@H]12 (stereo not given in full) | 4.88% (active) | 0.538% (active) | 59% | 62.7 | 5.39% (active) | 30.3 | 26.3% | 30.9% | -81.7% (active) | -5.57% (active)
OCC(Nc1ncnc2ccc(-c3cnc4cnccn34)cc12)c1ccccc1 (stereo not given) | 92.3% | 83.5% | 85.6% | 70.6 | 88.5% | 79.9 | 37.5% | 74.1% | 85.2% | 97.8%
CCCCOc1ccc(S(=O)(=O)N2CCN(c3nc(C)cc(N4CCOCC4)n3)CC2)cc1 | 5.32% (active) | -35.5% (active) | 2.51% (active) | 62.6 | 18.8% | 36.4 | 84% | -23.6% (active) | -71.5% (active) | -2.33% (active)
CC(=O)OC[C@@]12Oc3c(cccc3-c3ccc(O)c4c3O[C@]3(COC(C)=O)C(=C4O)C(=O)C[C@H](C)[C@@H]3OC(C)=O)C(O)=C1C(=O)C[C@H](C)[C@@H]2OC(C)=O | 11.9% | 10.4% | -10.4% (active) | 17.7 | 16.6% | 11.6 | -62.8% (active) | -36.9% (active) | -66.1% (active) | 9.46% (active)
N#C/C(=C\c1ccc(-c2ccc(Cl)c(Cl)c2)o1)C(=O)Nc1ncc(Cc2ccc(Cl)cc2)s1 | 13.5% | 27.9% | 7.13% (active) | 37.8 | 3.74% (active) | 36.7 | 80.4% | 48.6% | -79.8% (active) | 18.2%
